Reference: PubChem BioAssay AID1508600 (Functional Genomics Laboratory (NCATS/FGL), 2020)
Among all 53,000 sequences or so, about 3,700 (7%) were called active. Only a selection was taken, and actives are over-represented in it overall. A number with no mark means an inactive call.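 How the source made its calls: active means gene knockdowns whose robust z-score for IL-1 alpha signal is at least 2 or at most -2, so actives lie on both sides; inactive means the rest.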

Assay: Components of the Cytosolic LPS Sensing Pathway: Gene Identification via Genome-wide siRNA Screen;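 further: robust z of the log signal after scaling to non-targeting control siRNA wells of the plate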
Conditions: RAW264.7 macrophages, IL-1a HTRF, actives lie on both sides, screened at 100 nM (by protocol), cells primed 5 h with Pam3CSK4 first
In short: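 Read-out: IL-1a HTRF on supernatant, divided by plate negative-control median ×100, log-transformed and converted to robust z-score. Cells were RAW264.7 given 100 nM siRNA, Pam3CSK4-primed 5 hours, then LipidA-transfected 24 hour.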

Sequence | z-score
GGACAAUAGAUGUGUUUGATT against Ddb2 | 1.57
GGAGUUUUGAAUAAACCAATT against Tmc7 | -0.2
GCAGAAGUUAAGAUGCAUATT against Usf1 | 2.02 (active)
GCACCGACCACCAAAUCUATT against Prol1 | 0.65
GGGUCUUAUGGAAGUGUUUTT against Stk3 | 7.27 (active)
GGAACUGGGUUCAUCCACATT against Snrpb2 | -2.02 (active)
GGGUGAUCUGUAGUAUUUUTT against Olfr574 | -0.879
GGAGCAUGUAGAGGUUUACTT against Txnrd2 | 2.44 (active)
GCAAUCAUUUCUUCAUCUATT against Olfr148 | 0.255
GGGCUUUCUUGGUUUUAUCTT against Depp1 | -0.377
GGCUGAGUGAAUUGGGAAUTT against Olfr419 | 1.28
GGGAGAAAAGGGUCAAAAATT against Marco | 0.819
GGAAAGGUUUAAUCAUGAATT against Spred1 | 0.602
CGAGAUGGGAGAUUGAAAUTT against Ms4a8a | 0.47
GCGGAACUGACUUUCCUGATT against Rhot2 | 0.443
GGAACAGGCAACAUGAUUGTT against Nlgn3 | 0.376
GGCUUAAGGUGAGAUAUUCTT against Sp9 | -0.524
GCAUGCUGAGGGACACAGUTT against 1810055G02Rik | -1.6
GGUCUGAUACCUCAUUCCATT against Il22ra2 | -1.21
GCUCCUACAGAGAAUAAGATT against Eny2 | -1.7
GGAGAAAUGCCAUUGCGUCTT against Wnt3 | 0.169
GGUGUUAGGAAGUCACAUUTT against Tas2r109 | -1.28

Sequence | z-score
GGCUUCUGGUACAUUAUUGTT against Lcn10 | -1.23
CGGUAAUCUUAUGACAACUTT against Gpc6 | 1.06
GGGUUUCACCCAAAGCCUUTT against Zfp354c | -1.41
GGGCAACCUGUCACAUUAUTT against Spam1 | 1.16
CGAGUUAGUUUUUCUGGGCTT against Tctex1d4 | 0.997
GCUAAACACGCUGAAUAUUTT against Phf10 | 0.107
GGCAGAAGCCGUUAGAGAUTT against Cep295nl | 0.35
GGUUUUCUCGCUCAGACCATT against Wt1 | 0.352
CCAUAUCAGGCAUAGCAGUTT against Nthl1 | -0.772
GGUGAUCAAUCCUCUAAUATT against Eid2 | 2.61 (active)
GGUAAUGAAGGAACUGGAUTT against S100a1 | 0.0105
GGUUCUGGAAGUGAAGGUGTT against Prg2 | -0.00973
CCAGGAACAGCUAUCGGAUTT against Homer2 | -0.271
GCCCAUUGUUACCUUGUACTT against Klb | -2.06 (active)
GGAGGAGAAGAAGAAGGCCTT against Unc119b | 0.28
GGAUGCCUGAGUGCUACAUTT against Lsm4 | -0.837
GGCUUUUAUUUUCUGGGAUTT against Barhl1 | 2.4 (active)
GGUCUUCUUCGUGUUCAUCTT against Olfr281 | -0.0815
GGAGUUACGUAGAACUACCTT against Adam25 | 0.543
GCUGGCUUUAAAAAUAUCUTT against Nt5dc3 | 0.174
GGGAAUGGAAACGGCCAUGTT against Nmt1 | 2.02 (active)
GGGUCUUUAAACUGAAAGATT against Sh3pxd2a | 0.0777

Sequence | z-score
GGCAGUUAUGAUAAAGAUUTT against Slc25a16 | -0.896
GGACCUAAUCCAUAAGGUCTT against Pcyox1l | -0.379
GGACCACUCUGAAUAAGACTT against Ttc12 | -1.3
GCUGCUUAAGUACAUCAGATT against Grm4 | -0.401
CCUUUGAAUCCCAGGUUCATT against Lmo1 | 3.05 (active)
GGAUCUGAAGACAUGGAGATT against H2-M1 | 0.659
CGACAGACAUCGCUAUAAUTT against Gm11437 | -0.296
GCAUGAAUCGUGCGAAGAUTT against Zfp871 | 0.903
GGCCUUAAAGAAACACAAGTT against Hnrnph2 | 2.3 (active)
CCGUGUAAGGUGUGGAGUGTT against Mcat | -2.27 (active)
GGGAUAAGACAGGAGACUUTT against Slc16a11 | 0.227
CCACUUCCUUACGAUUGAUTT against Aadacl4fm1 | -2.09 (active)
GGUUGUUUAUACCUGUGAUTT against Cfh | -0.292
CGGAGUCAUACUUUUUCGATT against Trim12c | 0.0182
GAUUUAGCUUGGUGAACCGTT against Thoc6 | 0.754
GGGACAAGAAGAACAAGAGTT against Srp14 | -1.33
GACUUACUUGCAUCACUGATT against Vmn1r4 | -0.732
GCGACCUUAGACAUUUGCATT against Prkrip1 | -0.652
CCCUAAUUCAUUAGCUAUATT against Dhdds | 0.111
GGGCAGAAUGCCAGUGUACTT against Kif22 | -0.305
GGAUUGCCCUGUGGACAAGTT against Nr4a1 | 0.963
GGAAGUUCAUCAUGAUAUCTT against Cxadr | -0.108

Sequence | z-score
GCGCAGAAGAGGCUAUUAUTT against Asprv1 | -0.125
GCCUUGACGAUAGAUUAUUTT against Irf2 | 1.36
CGCAGCAGGAAUCAGGAAUTT against Tsr1 | 0.222
GGACAACCAAGGAAGAAACTT against Fam205c | 0.816
GGCUUUUCAGACCAAGCUUTT against 3830406C13Rik | 0.322
GCAGAUAGCCCACGUCAUUTT against Nfkb2 | 0.881
CCCAGGAAGCCUUUGAUCUTT against Gmnn | 0.263
CCCUAUUAGUGGAAGCAUGTT against Zfp738 | -1.94
CGGUAUGAGUAGGAUCUCCTT against Cd83 | -0.577
GCAGUUCAAGUCUUGAAUATT against Olfr934 | -1.09
GGAUCUGACAGCUCAUUUUTT against Casp7 | 1.01
GGCUACCCUUUUGAACCUCTT against Psmd3 | -2.81 (active)
GGAAACAAGGAUAUUCUUUTT against Fanca | 0.859
GGAAGUAGCUUAUUGUUCUTT against Polr2b | -2.69 (active)
GCAAAAACCUAUAGGAAAATT against Srpk2 | 2.27 (active)
GGACAACGAUAGCUAACCUTT against Tmem63a | 0.453
UUGUCAUUCACUUGAUGAATT against H2bu2 | 0.238
GCUCCUAUGCAAACAUUGCTT against Olfr1390 | 0.489
GGCAACUUAGGAGUUAGACTT against Pgam5 | 0.533
GGAGAUUCUGUAGGUUAUUTT against Lrat | 0.0632
GGCCAUCAAGGUCUUUUCUTT against Washc1 | -1.34
CCUCUAUUCUCCGUCUAUGTT against Fars2 | 2.45 (active)

Sequence | z-score
GCUGCUCAAACAUAAUGAATT against Osbpl2 | -0.419
GGAAGGAGAAAGAGUAUGATT against Mnt | 0.525
CCACAAGUUCCACACUCCATT against Olfr1163 | 0.42
GGGUAUUUCCACUUCAUAGTT against Acsm2 | 1.59
GGAAGCCAUUAUACAUGACTT against Uvrag | -0.261
GGAAAUAAAACAGAUUUGGTT against Atpaf1 | 0.576
GGAUGAGAAUGGCACCAGUTT against Prima1 | -1.4
GGACAUUGACACUUCCCUGTT against P2rx5 | -1.85
GGUUUUCCAUCUCCUCCAGTT against Klrc1 | 0.789
GGGAGAGAUCCUCAACAGGTT against Cdk5rap1 | -0.581
GGGUAGAAUCCAAGAAGCGTT against Hoxb3 | -2.08 (active)
CGGUACAUCAUUGCUGUCATT against Slc17a8 | -2.22 (active)
GGCCAUUGUUACUGGAAAATT against Elmo2 | -0.353
CCACAAAACUAAGACACCUTT against P2ry6 | 0.587
GGAUGUCUUUGUUCACCAGTT against Ybx2 | -0.267
GGAAAGAAGCAACCACUUCTT against 4833439L19Rik | 0.403
GCCAUUUAUUGAAACUCGCTT against Becn1 | -0.905
GGUGAAGCAGUUUGACUUCTT against Rbm18 | 0.0154
GUAUUAAGACCAAACAGAUTT against Olfr623 | -0.497
